Data reported in PubChem BioAssay (Tox21).
Where “and” joins values, the source holds several entries; their conditions need not be identical. Identical values can stand only once. Results filed as inconclusive are left out. Calls of active or inactive are those of the source. Unless noted, calls come from the whole dose curve; as a rule, active = well fitted curve in the direction sought with a large enough effect in the repeat runs; inconclusive = weak or mixed curves; inactive = no such curve, though single readings can be large; an effect the other way counts as inactive or inconclusive.

Key:
[1] = qHTS assay to identify small molecule antagonists of the glucocorticoid receptor (GR) signaling pathway - cell viability counter screen (AID 720693); note: nearly all actives have a fitted effect of over 55% in size
[2] = qHTS assay for identifying genotoxic compounds that show differential cytotoxicity against isogenic chicken DT40 cell lines with known DNA damage response pathways - wild type cell line (AID 743012); note: nearly all actives have a fitted effect of over 60% in size; note: potency is the fitted concentration of half-maximal effect
In short: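 Wild-type DT40 cells (300/well) exposed to compounds for 40 hours at 37 C/5% CO2. Viability read by CellTiter-Glo luminescence after 30 min at room temperature.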

[3] = qHTS assay for identifying genotoxic compounds that show differential cytotoxicity against isogenic chicken DT40 cell lines with known DNA damage response pathways - Rev3 mutant cell line (AID 743014); note: nearly all actives have a fitted effect of over 55% in size; note: potency is the fitted concentration of half-maximal effect
[4] = qHTS assay for identifying genotoxic compounds that show differential cytotoxicity against isogenic chicken DT40 cell lines with known DNA damage response pathways - Rad54/Ku70 mutant cell line (AID 743015); note: nearly all actives have a fitted effect of over 60% in size; note: potency is the fitted concentration of half-maximal effect
[5] = qHTS assay to identify small molecule antagonists of the androgen receptor (AR) signaling pathway - cell viability counter screen (AID 743033; note: nearly all actives have a fitted effect of over 45% in size; note: potency is the fitted concentration of half-maximal effect)
[6] = qHTS assay to identify small molecule antagonists of the androgen receptor (AR) signaling pathway using the MDA cell line - cell viability counter screen (AID 743041; note: nearly all actives have a fitted effect of over 45% in size; note: potency is the fitted concentration of half-maximal effect)
In short: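 R1881-driven MDA-kb2 AR-luc cells, 3,000/well, were dosed with library compounds for 16 h; cell health came from CellTiter-Fluor fluorescence in the reporter wells.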

[7] = target: Androgen receptor (Homo sapiens) (UniProt P10275); experiment: qHTS assay to identify small molecule antagonists of the androgen receptor (AR) signaling pathway (AID 743035; active = well fitted inhibition curve with a large enough effect in the signal ratio in the repeat runs, not every such curve was filed as active; the % refers to the signal ratio)
Androgen receptor (Homo sapiens), sequence (P10275 whole entry, looked up): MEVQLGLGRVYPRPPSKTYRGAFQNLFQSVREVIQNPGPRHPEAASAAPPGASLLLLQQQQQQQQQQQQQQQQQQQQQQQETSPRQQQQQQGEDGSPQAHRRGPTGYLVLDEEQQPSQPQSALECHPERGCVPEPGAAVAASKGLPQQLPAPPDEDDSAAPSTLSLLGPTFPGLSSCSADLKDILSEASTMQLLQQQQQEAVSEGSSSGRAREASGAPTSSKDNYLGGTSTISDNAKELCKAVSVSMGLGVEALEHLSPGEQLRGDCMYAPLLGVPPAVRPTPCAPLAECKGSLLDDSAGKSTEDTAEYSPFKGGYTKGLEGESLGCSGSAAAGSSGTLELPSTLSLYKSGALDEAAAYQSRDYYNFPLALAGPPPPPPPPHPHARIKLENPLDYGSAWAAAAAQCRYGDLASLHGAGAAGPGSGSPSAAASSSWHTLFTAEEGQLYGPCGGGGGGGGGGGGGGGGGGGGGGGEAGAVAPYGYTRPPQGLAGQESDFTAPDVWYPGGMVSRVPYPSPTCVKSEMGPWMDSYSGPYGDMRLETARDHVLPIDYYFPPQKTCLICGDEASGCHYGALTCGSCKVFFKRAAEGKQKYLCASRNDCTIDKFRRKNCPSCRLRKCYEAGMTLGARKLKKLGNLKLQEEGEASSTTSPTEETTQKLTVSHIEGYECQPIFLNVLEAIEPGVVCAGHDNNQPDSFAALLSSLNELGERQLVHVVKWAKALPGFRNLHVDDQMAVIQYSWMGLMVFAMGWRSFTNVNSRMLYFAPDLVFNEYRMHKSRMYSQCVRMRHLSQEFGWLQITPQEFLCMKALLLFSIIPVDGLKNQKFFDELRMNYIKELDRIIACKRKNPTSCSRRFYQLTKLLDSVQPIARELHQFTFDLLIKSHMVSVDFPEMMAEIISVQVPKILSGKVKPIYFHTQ
In short: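 HEK293 cells stably carrying UAS-beta-lactamase reporter, 2,000/well, given compounds plus R1881 agonist and incubated 16 h at 37C. LiveBLAzer B/G FRET substrate then added for 2 h at room temperature before fluorescence reading.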

[8] = target: Androgen receptor (Homo sapiens) (UniProt P10275); experiment: qHTS assay to identify small molecule agonists of the androgen receptor (AR) signaling pathway (AID 743036; active = well fitted activation curve with a large enough effect in the signal ratio in the repeat runs, with a control signal flat, not every such curve was filed as active; the % refers to the signal ratio)
In short: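 Agonist activity was scored by beta-lactamase reporter fluorescence in stably transfected HEK293 cells exposed to compounds for 16 h at 37C and 5% CO2. Substrate loading took 2 h at room temperature.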

[9] = target: Androgen receptor (Homo sapiens) (UniProt P10275); experiment: qHTS assay to identify small molecule agonists of the androgen receptor (AR) signaling pathway using the MDA cell line (AID 743040; note: nearly all actives have a fitted effect of over 20% in size)
In short: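 After a 5 h incubation at 37C and 0% CO2, MDA-kb2 reporter cells were dosed with compounds in DMSO and kept 16 h under the same conditions. Luciferase activity was then read as luminescence with ONE-Glo.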

[10] = target: Androgen receptor (Homo sapiens) (UniProt P10275); experiment: qHTS assay to identify small molecule antagonists of the androgen receptor (AR) signaling pathway using the MDA cell line (AID 743042; note: nearly all actives have a fitted effect of over 55% in size; note: potency is the fitted concentration of half-maximal effect)
In short: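 Antagonist mode: compounds plus R1881 agonist added to MDA-kb2 AR-luc cells, incubated 16 h at 37C. Luciferase reporter luminescence quantified, with multiplexed CellTiter-Fluor readout for cell viability.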
% is set by controls: 0 for no effect and ±100 for the full control effect.

Cc1nc2ccccc2s1
inactive: Potency [1] | Potency [2] | Potency [3] | Potency [4] | Potency [5] | Potency [6]

CCCCN(CCCC)CCCOC(=O)c1ccc(N)cc1
active: Potency [2] 4.52 µM | Potency [3] 2.27 µM | Potency [4] 4.52 µM
inactive: Potency [1] | Potency [5] | Potency [6]

O=C(O)Cc1ccc(-c2ccccc2)cc1
inactive: Potency [1] | Potency [2] | Potency [3] | Potency [4] | Potency [7] | Potency [8] | Potency [9] | Potency [6] | Potency [10]

COC(OC)(C(=O)c1ccccc1)c1ccccc1
inactive: Potency [1] | Potency [5] | Potency [6]
active: Potency [2] 54.4 µM | Potency [3] 15.3 µM | Potency [4] 48.5 µM

CC(COc1ccc(C(C)(C)C)cc1)OS(=O)OCCCl (stereo not drawn)
inactive: Potency [1] | Potency [2] | Potency [3] | Potency [4] | Potency [5] | Potency [6]

CCCCC1C(=O)N(c2ccccc2)N(c2ccc(O)cc2)C1=O (stereo not drawn)
active: Potency [2] 3.2 µM | Potency [3] 5.69 µM | Potency [4] 5.07 µM | Potency [10] 12.7 µM
inactive: Potency [1] | Potency [9]

CCCCCCOC(=O)CCCCCCCC(=O)OCCCCCC
inactive: Potency [1] | Potency [2] | Potency [3] | Potency [4] | Potency [5] | Potency [6]

CCOC(=O)OCC
inactive: Potency [1] | Potency [2] | Potency [3] | Potency [4] | Potency [5] | Potency [6]

C=C(C)C(=O)OCCOC(=O)CC(C)=O
inactive: Potency [1] | Potency [2] | Potency [3] | Potency [4] | Potency [5] | Potency [6]

CC(C)(CCl)c1ccccc1
inactive: Potency [1] | Potency [2] | Potency [3] | Potency [4] | Potency [5] | Potency [6]

C=CCCCCCCCCCCCCCCCC
inactive: viability change, negative = cytotoxic [1] -0.145% [at 7.04 µM] | activity change, negative = cytotoxicity [2] -12.1% [at 8.52 µM] | activity, negative = cytotoxicity [3] 2.07% [at 8.53 µM] | activity change, negative = cytotoxicity [4] -0.283% [at 8.55 µM] | activity change, negative = cytotoxicity [5] 0.86% [at 7.04 µM] | viability change, negative = cytotoxic [6] -4.7% [at 8.47 µM]

CCCCC(=O)O[C@]1(C(=O)CO)[C@@H](C)C[C@H]2[C@@H]3CCC4=CC(=O)C=C[C@]4(C)[C@@]3(F)[C@@H](O)C[C@@]21C
active: Potency [2] 43.3 µM | Potency [3] 24.3 µM | Potency [4] 24.3 µM
inactive: Potency [1] | Potency [6]

CCOc1cc(N)c(Cl)cc1C(=O)NCC1CN(Cc2ccc(F)cc2)CCO1 (stereo not drawn)
inactive: Potency [1] | Potency [5] | Potency [6]
active: Potency [2] 18.8 µM | Potency [3] 11.9 µM | Potency [4] 21.1 µM

Cc1oncc1C(=O)Nc1ccc(C(F)(F)F)cc1
active: Potency [2] 7.7 µM | Potency [3] 804 nM and 3.44 µM | Potency [4] 2.27 µM and 4.86 µM | Potency [5] 54.9 µM
inactive: Potency [1] | Potency [6]

NC(=O)N(O)[C@@H]1C=C[C@H](Oc2cccc(Oc3ccc(F)cc3)c2)C1
active: Potency [2] 54.5 µM | Potency [3] 61.1 µM | Potency [4] 54.5 µM
inactive: Potency [1] | Potency [6]

CCCCC(CC)CNCC(CC)CCCC (stereo not drawn)
inactive: Potency [1] | Potency [2] | Potency [3] | Potency [4] | Potency [5] | Potency [6]

CC1CC(O)CC(C)(C)C1 (stereo not drawn)
inactive: Potency [1] | Potency [2] | Potency [3] | Potency [4] | Potency [5] | Potency [6]

CCn1cc(C(=O)O)c(=O)c2cc(F)c(N3CCNCC3)nc21
inactive: Potency [1] | Potency [2] | Potency [3] | Potency [4] | Potency [5] | Potency [6]

CN1CCN(c2c(F)cc3c(=O)c(C(=O)O)cn4c3c2OCN4C)CC1
inactive: Potency [1] | Potency [2] | Potency [3] | Potency [4] | Potency [6]

CC(C)c1nnc2ccc(-c3ocnc3-c3cc(F)ccc3F)cn12
active: Potency [2] 27.3 µM | Potency [3] 21.7 µM | Potency [4] 27.3 µM
inactive: Potency [1] | Potency [6]

Cc1ccccc1N1C(=O)c2cc(S(N)(=O)=O)c(Cl)cc2NC1C (stereo not drawn)
inactive: Potency [1] | Potency [2] | Potency [3] | Potency [4] | Potency [5] | Potency [6]

C/C=C/C=C/CCCCCCCO
active: Potency [2] 21.7 µM | Potency [3] 30.6 µM | Potency [4] 24.3 µM
inactive: Potency [1] | Potency [6]

O=C(N[C@@H](c1ccccc1)[C@@H]1CCCCN1)c1cccc(C(F)(F)F)c1Cl
inactive: Potency [1]
active: Potency [2] 12.2 µM | Potency [3] 13.7 µM | Potency [4] 15.4 µM | Potency [6] 24.3 µM

CC1=CC(O)CC(C)(C)C1 (stereo not drawn)
inactive: Potency [1] | Potency [2] | Potency [3] | Potency [4] | Potency [5] | Potency [6]

Nc1nccs1
inactive: Potency [1] | Potency [2] | Potency [3] | Potency [4] | Potency [5] | Potency [6]

CCN(CC)CCNC(=O)c1ccc(NC(C)=O)cc1
inactive: Potency [1] | Potency [2] | Potency [3] | Potency [4] | Potency [7] | Potency [8] | Potency [9] | Potency [10]

Brc1cc(-c2ccc(Br)c(Br)c2Br)cc(Br)c1Br
inactive: Potency [1] | Potency [2] | Potency [3] | Potency [4] | Potency [5] | Potency [6]

O=C(CCCN1CCN(c2ccc(F)cc2)CC1)NC1c2ccccc2CSc2ccccc21 (stereo not drawn)
inactive: Potency [1] | Potency [6]
active: Potency [2] 13.3 µM | Potency [3] 26.6 µM | Potency [4] 18.8 µM

O=C(O)c1ccc(CO)o1
inactive: Potency [1] | Potency [2] | Potency [3] | Potency [4] | Potency [5] | Potency [6]

CC1CC(=O)NN=C1c1ccc(NCC(C)(C)NCC(O)COc2cc(Cl)ccc2C#N)cc1 (stereo not drawn)
inactive: Potency [1] | Potency [5] | Potency [6]
active: Potency [2] 0.668 µM | Potency [3] 0.376 µM | Potency [4] 0.668 µM
